The structures appear in SMILES notation. Hit rate of the full screen: of about 52,000 compounds, about 1,700 (3.3%) were called active. The entries come from a sample that favours actives as a whole. Unmarked numbers belong to inactive results. Cut-off read from the data, not from the text of the source: active = survival mostly below about 52% (no sharp cut-off); inactive = mostly above about 56%.

The assay has as its system Wild type. In words: growth inhibition of S. aureus wild type versus tarO mutant, primary screen, teichoic acid synthesis inhibitors, RN4220, OD600 (AID 463173). As to conditions: S. aureus RN4220 wild type/DeltatarO growth, OD600, 18 h, hits give low values, screened at 18.75 µg/mL (by protocol).
With `CCn1c(C(=O)NCc2ccccc2C)cc2oc3ccccc3c21`, the survival is 15%.

Consider `Cc1ccc(OCC(=O)N(Cc2ccc(N(C)C)cc2)CC2CCCO2)cc1C` (configuration not stated), for which the survival was 82%. For `Cc1ccc(NC(=O)N2CCc3c([nH]c4ccccc34)C2c2ccccc2F)c(Cl)c1` (configuration not stated), the survival was 82%. Take `Cc1cccc(NC(=O)COC(=O)CCCC2=NS(=O)(=O)c3ccccc3N2)c1`: the survival was -4% (active). Under `COc1ccc2c(c1)c(CC(=O)Nc1ccc(C(C)=O)cc1)c(C)n2C(=O)c1ccc(Cl)cc1` stands 71%. Take `Cc1nnc(C)c2c(C)n(-c3ccc4c(c3)OCO4)c(C)c12`: the survival was 111%. In the case of `N#CCCSCc1ccc(C(=O)O)o1`, the survival was 107%. Turning to `Cc1ccc(N2CC(NC(=O)/C=C\c3ccc4c(c3)OCO4)CC2=O)cc1C` (configuration not stated), the survival was 130%. Under `Cc1ccccc1OCC(=O)Nc1sc2c(c1C(=O)OC(C)C)CCCC2` stands 69%. Consider `COc1cc(NC(=O)CC2C(=O)N(c3cccc(C)c3)C(=O)N2Cc2cccs2)cc(OC)c1` (configuration not stated), for which the survival is 53%. As to `COc1ccccc1CNC(=O)CCn1cnc2ccccc2c1=O`, the survival is -6% (active). As to `COC(=O)c1cc2oc(C)cc2n1Cc1ccc(C)cc1`, the survival is 68%. With `Cc1c(Cl)cccc1NC(=O)Cn1c(=O)n(Cc2nc(-c3ccccc3)no2)c(=O)c2cc3c(cc21)OCO3`, the survival is 135%. As to `O=C(CSc1ncc(CO)n1Cc1ccc(F)cc1)NCc1ccco1`, the survival was 134%.

`CC(C)c1ccc(OC(=O)c2cc(-c3ccc4c(c3)OCCO4)on2)cc1`: the survival was 46%. With `COc1ccc(Cl)cc1NC(=O)c1cnc(SC)nc1-c1ccccc1`, the survival was 22%. `Cc1cccc(CNC(=O)Cc2csc3ccccc23)c1`: the survival is 116%.

Turning to `O=C(CSc1nccn1Cc1ccc(Cl)cc1)Nc1nc2ccccc2s1`, the survival is 0% (active).

As for `Cc1ccc(N2CCN(S(=O)(=O)c3ccc4oc(=O)c5ncn(C)c5c4c3)CC2)c(C)c1`, the survival is 121%.

For the molecule `Cn1c(=O)c2c(-c3ccc(Cl)cc3)ccnc2n(C)c1=O`, the survival is 68%. In the case of `CCOC(=O)c1scc(-c2ccc(C)cc2)c1S(=O)(=O)Nc1cc(Cl)ccc1OC`, the survival was -6% (active).

For the molecule `CCCS(=O)(=O)c1ncc(Cl)c(C(=O)N(Cc2ccccc2)Cc2ccco2)n1`, the survival was 44%. For the molecule `CCC1CN(C(=O)N2CCC(C(=O)NCCCc3ccccc3)CC2)c2cc(C)ccc2O1` (configuration not stated), the survival is 79%. With `COc1ccc(-c2noc(-c3ccc(N4CCC(C)CC4)c([N+](=O)[O-])c3)n2)cc1OC`, the survival is 89%. As to `CCc1ccc(NC(=O)Cn2c(=O)n(Cc3ccco3)c(=O)c3oc4ccccc4c32)cc1`, the survival is 87%. For `COc1ccc(CNC(=O)c2cnn(-c3ccc(F)cc3)c2-n2cccc2)cc1`, the survival is 113%.

For the molecule `CCOC(=O)c1c(NC(=O)c2ccc(OC)cc2)sc2c1CCCCC2`, the survival is 7% (active). Regarding `Cc1cc(C)cc(NC(=O)Cn2c(-c3cncs3)nc3ccccc32)c1`, the survival is 63%. As to `CCn1ccc2cc(S(=O)(=O)N3CCC(C(=O)NCC(C)c4ccccc4)CC3)ccc21` (configuration not stated), the survival was 87%. As for `Cc1cccc(OCC(=O)Nc2ccc(C(=O)OCc3cc(=O)n4nc(C5CC5)sc4n3)cc2)c1`, the survival is -4% (active). `COCCNC(=O)C(=O)NCC(c1ccc2c(c1)OCO2)N1CCOCC1` (configuration not stated): the survival is -3% (active).

For the molecule `CCOC(=O)c1cnc2ccc(OC)cc2c1NCCc1ccccc1`, the survival is 0% (active).

Regarding `Cc1ccc(CNC(=O)CSc2c(C(C)C)cnc3c2c(=O)n(C)c(=O)n3C)cc1`, the survival was 58%.

Consider `COc1ccc(/C=C/C(=O)Nc2ccc(Cl)c(Cl)c2)cc1`, for which the survival is 80%. With `O=C(CSc1nc2c([nH]c3ccccc32)c(=O)n1-c1ccccc1)N1CCCCCC1`, the survival was 78%. For `Cc1ccc(C(=O)N2c3ccc(C)cc3C(C)(c3ccccc3)CC2(C)C)cc1` (configuration not stated), the survival was 2% (active). Turning to `COc1cccc(NS(=O)(=O)c2ccc3c(c2)N(C)C(=O)CC(=O)N3C)c1`, the survival was 78%. `Cc1sc(NC(=O)COc2ccc(C(C)(C)C)cc2)c(C(=O)OC(C)C)c1C`: the survival is 10% (active). Regarding `Cc1ccc(Cl)cc1N1CCN(C(=O)c2cc3c(=O)oc4ccccc4c3s2)CC1`, the survival was 71%. On to `CCN(CC)C(=O)N1c2ccccc2Sc2ccccc21`, for which the survival is 108%. In the case of `CCn1c2c(c(=O)n3ncc(C(=O)Nc4ccc(Cl)cc4C)c13)CN(Cc1ccc(OC)cc1)CC2`, the survival was 76%.

For the molecule `COc1cccc(CNC(=O)c2cc(C)nc3c2c(C)nn3-c2cccc(F)c2)c1`, the survival was 131%. For `Cc1ccc(-c2cc(C(=O)Oc3ccccc3Cl)no2)cc1C`, the survival is -6% (active). Under `Cc1ccc(Cl)cc1N1CCN(CCCNC(=O)Cn2ncc3c([nH]c4ccccc43)c2=O)CC1` stands 99%; under `O=C(CSc1nc2c([nH]c3ccccc32)c(=O)n1-c1ccccc1F)Nc1cccc(C(F)(F)F)c1`, 71%; under `Cc1ccc(C)c(NC(=O)Nc2cccc(-c3cn4cccnc4n3)c2)c1`, 71%. On to `CCOC(=O)CSc1nc2sc3c(c2c(=O)n1Cc1ccccc1)CC(C)CC3` (configuration not stated), for which the survival was 68%.

With `Cc1cc(C)c(OCC(=O)Nc2cccc(-c3nc4ncccc4o3)c2)c(Br)c1`, the survival is 4% (active). For the molecule `Cc1cccc(NC(=O)c2oc3ccccc3c2NC(=O)c2cc(=O)c3cc(Cl)ccc3o2)c1`, the survival is 85%. For the molecule `CCCCCNC(=O)CCCCCn1c(=O)[nH]c2ccsc2c1=O`, the survival was 62%. For `CCOc1cc(S(=O)(=O)NC2CC2)c(OCC)cc1-n1cnnn1`, the survival is 102%. With `CCCCNC(=O)c1[nH]c2ccccc2c1Sc1ccc(C)cc1`, the survival was 83%. Take `Cc1c(C(=O)O)oc2c1-c1nn(Cc3ccc(Cl)cc3)cc1CC2`: the survival was 77%. Under `Cc1ccc(Cl)cc1N(C)C(=O)c1noc2c1CCCCC2` stands 65%; under `COc1ccc(-c2noc(CN(C(=O)c3ccc(C)cc3C)C(C)C)n2)cc1`, 0% (active). For the molecule `CCCN1C(C(=O)c2ccccc2)=C(OC(=O)COc2ccccc2)c2ccccc2S1(=O)=O`, the survival is 72%. Consider `CCc1ccc(OCC(=O)Nc2ccc(Cl)c(-c3nc4cc(C)cc(C)c4o3)c2)cc1`, for which the survival is 51%. As to `COc1ccc(-c2noc(N3CCC(C(=O)N4CCN(c5ccccc5F)CC4)CC3)n2)cc1`, the survival is 108%. With `Cc1ccccc1NC(=O)c1ccc(NC(=O)N2CCSc3ncccc32)cc1`, the survival was -4% (active). Consider `COc1cccc(C(=O)Nc2nc(-c3nnn(-c4ccccc4C(F)(F)F)c3C)ns2)c1`, for which the survival is 76%. As to `Cc1ccc(C2C=C(c3ccccc3)Nc3nc(NS(=O)(=O)c4ccccc4)nn32)cc1` (configuration not stated), the survival is 83%.

Consider `COc1ccc(-c2cn3nc(SCC(=O)Nc4cc(C)cc(C)c4)ccc3n2)cc1`, for which the survival was 68%. Consider `COc1ccc(NC(=O)C2=C(C)Nc3nc(SCc4ccc(Cl)cc4)nn3C2c2cccc(OC)c2OC)cc1` (configuration not stated), for which the survival is 60%. As for `CCOC(=O)c1cccc(NC(=O)CSc2ncc3c(n2)-c2ccc(Cl)cc2N(Cc2ccccc2)S3(=O)=O)c1`, the figure is 87%; as for `Cc1cccc(NC(=O)CSc2nc3ccccc3nc2N2CCCCC2)c1C`, 70%; as for `FC(F)(F)c1ccc2c(c1)ncc1c(-c3ccccc3)nn(-c3ccccc3)c12`, 125%. With `Cc1ccsc1CN(C(=O)c1ccc(OCC(C)C)cc1)C1CCS(=O)(=O)C1` (configuration not stated), the survival was 85%. For the molecule `CC(C)(C)OC(=O)N1CCC(c2nnc(SCc3ccccc3)o2)CC1`, the survival is 83%. In the case of `CCCSc1nc2sc3c(c2c(=O)n1-c1ccc(C)cc1)CCCC3`, the survival is 5% (active). Under `COc1ccc(-c2nc3ccccc3o2)cc1NC(=O)c1cc(Br)ccc1OC` stands 66%; under `CCCOc1ccc(CNC(=O)c2ccc(-n3c(C)cc4c3CCC(C)C4)cc2)cc1` (configuration not stated), 113%; under `Cc1cccc(N2CCN(S(=O)(=O)c3ccc(F)c(C(=O)Nc4cccc(Cl)c4C)c3)CC2C)c1` (configuration not stated), 100%. For the molecule `O=C(Nc1ccccc1)C1CCCN1C1CCCCC1` (configuration not stated), the survival is 108%.

Regarding `COc1ccc(NC(=O)C2=C(C)Nc3ncnn3C2c2ccc[nH]2)cc1` (configuration not stated), the survival was 83%. As for `COc1ccccc1CNC(=O)Cn1ncn2c(cc3sccc32)c1=O`, the figure is 76%; as for `Clc1ccccc1-c1nnc(-c2ccccc2CNc2ccc(Br)cc2)o1`, 91%.

As for `COc1ccc(C(=O)Nc2nc3c(s2)CCc2cc(OC)ccc2-3)cc1`, the survival was 41%. `O=C(CSc1nnnn1Cc1ccccc1)Nc1ccccc1`: the survival was 114%. Consider `COc1ccc(-c2noc(CN(C(=O)c3ccccc3Cl)C(C)C)n2)cc1`, for which the survival was 97%. Regarding `CN(C)c1ccc(C(CNS(=O)(=O)c2ccc(Cl)cc2)N2CCCC2)cc1` (configuration not stated), the survival is -3% (active). In the case of `CCc1ccc(CNC(=O)CCCn2ccc3cc(S(=O)(=O)N4CCCC4)ccc32)cc1`, the survival is 63%. As to `Cc1ccc(CNC(=O)CN2CCN(Cc3ccc(F)cc3Cl)C2=O)cc1`, the survival is 81%. As for `CN(C)N1C(=O)CC(N2CCCC2)C1=O` (configuration not stated), the figure is 101%; as for `COc1cccc(CNC(=O)CCS(=O)(=O)c2ccc3c(c2)CC(C)N3C(=O)C2CC2)c1` (configuration not stated), -3% (active).

Turning to `COc1cc(C2Nc3c(C)cc(C)cc3-c3cc(C)nn32)cc(OC)c1O` (configuration not stated), the survival is 97%. As to `Cc1ccccc1C(=O)N(Cc1nc(-c2ccc(Cl)cc2)no1)C(C)C`, the survival is 86%.

For `Brc1cccc(-c2nn(-c3ccccc3)c3c2cnc2cc4c(cc23)OCO4)c1`, the survival was 86%. Under `O=C(NC1CC(=O)N(c2ccc(Cl)cc2)C1)c1ccc(S(=O)(=O)N2CCCC2)cc1` (configuration not stated) stands 127%. As for `CCOc1ccc(CCNC(=O)Cn2c(C)c3cnn(-c4ccccc4)c(=O)c3c2C)cc1`, the figure is 95%; as for `COc1ccc(S(=O)(=O)n2nc(C)c(S(=O)(=O)N3CCCCC3)c2C)cc1`, 63%. Regarding `CCOC(=O)Cc1c(C)nc2cc(-c3ccc(C(C)(C)C)cc3)nn2c1C`, the survival was -2% (active). With `COc1ccc(OC)c(NC(=O)C2=C(C)C(=O)OC23CCCCCC3)c1`, the survival was 129%.

Values taken from PubChem BioAssay AID463173 (ICCB-Longwood Screening Facility, Harvard Medical School, 2010).
